# Many of the other results were omitted from the sample, so hits are more common in it than they were.
# LmPK inh = qHTS Assay for Inhibitors of Leishmania Mexicana Pyruvate Kinase (LmPK); 0.37% of 290,000 active; Q27686; AID 1721, 2009; Potency, µM (doses to about 57.5 µM), inactives show at the highest dose activity change, negative = inhibition, most hits filed as inhibitors; purified LmPK, Kinase-Glo ATP luminescence, 1 h; active means well fitted curve in the direction sought with a large enough effect; inconclusive means small, poorly fitted or top-dose-only effect, or another doubt; inactive means no such curve, though single readings can be large; an effect the other way counts as inactive or inconclusive; further: potency means the concentration at half of the fitted maximal effect; on the % scale 0 is the no-effect control and ±100 the full control effect
# Target sequence (Q27686 whole entry, looked up): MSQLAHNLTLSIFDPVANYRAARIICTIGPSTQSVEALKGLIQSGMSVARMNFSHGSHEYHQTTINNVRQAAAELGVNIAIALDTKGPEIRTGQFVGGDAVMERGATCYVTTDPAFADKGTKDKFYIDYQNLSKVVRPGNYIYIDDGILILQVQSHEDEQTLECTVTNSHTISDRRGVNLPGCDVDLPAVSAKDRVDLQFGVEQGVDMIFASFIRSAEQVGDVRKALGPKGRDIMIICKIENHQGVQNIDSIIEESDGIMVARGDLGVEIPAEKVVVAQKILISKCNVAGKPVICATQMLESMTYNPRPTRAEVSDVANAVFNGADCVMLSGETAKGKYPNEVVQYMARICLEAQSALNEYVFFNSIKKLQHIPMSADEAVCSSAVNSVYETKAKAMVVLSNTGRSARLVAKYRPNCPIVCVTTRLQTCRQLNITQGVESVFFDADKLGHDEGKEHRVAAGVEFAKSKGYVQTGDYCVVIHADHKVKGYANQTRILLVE
#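 Purified LmPK (0.1 nM) converted ADP (0.1 mM) to ATP with PEP (0.5 mM) in imidazole buffer pH 7.2 with KCl and MgCl2, 1 h at room temperature. ATP was read by Kinase-Glo luminescence; data normalized to uninhibited and no-enzyme controls.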
# TbPYK inhibitor = qHTS of Trypanosoma Brucei Inhibitors. TbPYK enzyme, Kinase-Glo Plus ATP luminescence, 45 min. Potency, µM (top dose mostly 76.8 µM), inactives show at the highest dose activity, negative = inhibition, actives largely listed as inhibitors. 0.12% of 410,000 active; active means well fitted curve in the direction sought with a large enough effect; inconclusive means small, poorly fitted or top-dose-only effect, or another doubt; inactive means no such curve, though single readings can be large; an effect the other way counts as inactive or inconclusive; further: potency means the concentration at half of the fitted maximal effect; on the % scale 0 is the no-effect control and ±100 the full control effect; nearly all actives have a fitted effect of over 50% in size
#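 In this concentration-response screen, enzyme-free wells defined baseline while DMSO plates tracked drift. Each reaction combined TbPYK, substrate, compound and 130 uM ADP for 45 min at room temperature. Kinase-Glo Plus luminescence gave the signal.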
# SARS PLP yeast = qHTS of Yeast-based Assay for SARS-CoV PLP; S. cerevisiae expressing SARS-CoV PLpro, growth rescue; Potency, µM (series often up to 32.9 µM), for the others: at the top dose activity, positive = growth rescue, usual class: activators; 0.19% of 330,000 active; further: potency means the concentration at half of the fitted maximal effect; 0% is about no effect; nearly all actives have a fitted effect of over 55% in size
# NS1 function inh = qHTS Assay for Inhibitors of Influenza NS1 Protein Function | Potency, µM (top dose mostly 46.1 µM), for the others: top-dose activity, positive = more growth | 0.4% of 270,000 active | AID 2326, 2010; further: potency means the concentration at half of the fitted maximal effect; actives are rising curves; nearly all actives have a fitted effect of over 50% in size
#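 Recovery from NS1-induced slow growth read by OD600 in budding yeast switched to galactose assay medium (pH 6.0, -URA) at 1:100 dilution. Compound 23 nl per well; the matching strain lacking NS1 serves as control.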
# Shiga inhibitor = A qHTS for Small Molecule Inhibitors of Shiga Toxin. inhibition, % at 38.7 µM. 9.2% of 290,000 active. Vero cells, Shiga toxin protein synthesis inhibition reporter. AID 2315, 2010; in the data active means inhibition mostly above about 28%, no sharp cut-off; inactive means mostly below about 43%; further: 0% is about no effect
# CHX counter = Cycloheximide Counterscreen for Small Molecule Inhibitors of Shiga Toxin; cell reporter, cycloheximide protein synthesis inhibition counterscreen; max response, %; 12% of 300,000 active; AID 2314, 2010; in the data active means max response mostly above about 13%, no sharp cut-off; inactive means mostly below about 14%; further: read at 38.3 µM for the half of the compounds with a filed dose; 0% is about no effect
# The depositor's hits bear a star; ? = inconclusive; . = not tested or not shown; + = active, no number; ! = a repeat was not active; [ ] = remark or other dose. Unless noted, the call rests on the fitted dose curve.
SMILES,LmPK inh,TbPYK inhibitor,SARS PLP yeast,NS1 function inh,Shiga inhibitor,CHX counter
Clc1ccc(OCCN2CCOCC2)cc1,1%,-4%,-4%,3%,13,5
CCCCn1c(SCC(=O)Nc2cc(C)[nH]n2)nc2ccsc2c1=O,0%,3%,-4%,-16%,-27,-4
C/C(=N/NC(=O)c1ccc(Br)o1)c1cccs1,-10%,-10%,.,-20%,123*,50*
COc1ccc(CCNc2cc(C)nc3c(-c4ccccc4)cnn23)cc1OC,1%,8%,-34%,23%,+,48*
Cc1ccc(NC(=O)c2ncc(Cl)c(Cl)c2Cl)cc1C,3%,0%,0%,3%,61,40*
O=c1c2sc3ccccc3c2[nH]c(=S)n1CCN1CCOCC1,-4%,?,1%,.,39,3
CC(=O)c1ccc(OCc2cc(C(=O)N3CCC(c4ccncc4)CC3)no2)cc1,1%,1%,-15%,-11%,23,8
Cc1cccc(NC(=O)c2ccc(NCCO)c([N+](=O)[O-])c2)n1,-2%,-4%,3%,-3%,53*,30*
CCOc1ccc(-c2n[nH]c3c2C(c2cccs2)N(c2ccc(Br)cc2)C3=O)cc1 (centres undefined),.,1%,.,.,.,.
CCN(CC)CCNC(=O)c1ccc(NC(=O)CC(NC(=O)c2ccccc2Cl)c2ccccc2)cc1 (centres undefined),-4%,-9%,1%,-10%,-15,-5
CSc1ccc(Cl)c(C(=O)NC2CCCC2)c1,0%,1%,6%,14%,10,-3
O=S1(=O)N=C(Nc2nc3c(s2)CCCC3)c2ccccc21,-5%,-7%,-14%,14%,57*,28*
CSc1ccccc1OCc1cc(C(=O)N(C)C(C)c2nc(C)cs2)no1 (centres undefined),-5%,-1%,0%,-10%,20,18*
COc1ccc(NC(=O)COC(=O)c2cccn2C)cc1S(=O)(=O)N1CCCCC1,.,6%,3%,.,.,.
O=c1c2cn[nH]c2nc(SCc2cc(=O)n3cc(Br)ccc3n2)n1-c1ccc(Br)cc1,15%,8%,-4%,.,26,22*
Cc1ccn2cc(CC(=O)O)nc2c1,10%,-4%,0%,7%,-1,-3
COc1cc(Cl)c(C)cc1Nc1nc2ccccc2nc1NS(=O)(=O)c1ccccc1,.,-4%,.,.,.,.
COc1ccc(NC(=O)NCc2ccc3c(c2)OCO3)cc1OC,-4%,-6%,-6%,12%,17,-2
C[C@@H]1COC(=O)[C@H](CC(=O)OC(C)(C)C)C/C=C\C[C@@H](CC(=O)NCCO)C(=O)N1,.,7%,-1%,.,.,.
Nc1nnc(SCc2cccc(C(F)(F)F)c2)s1,4%,0%,-4%,-3%,18,11*
CCOc1ccc2nc(N/C(N)=N/C(=S)Nc3ccc(C)c(C)c3)nc(C)c2c1,-1%,-14%,6%,6%,7,-6
COc1ccc(CN2CCCN(CC(=O)Nc3cc(C)ccc3C)S2(=O)=O)cc1,.,-3%,.,.,.,.
O=S(=O)(NC1=NCCCCC1)c1ccc2ccccc2c1,1%,5%,18%,-5%,21,23*
CN(Cc1nc(-c2ccc(Cl)cc2)no1)C(=O)c1ccco1,-6%,0%,0%,-5%,44,12*
CN=c1scc(C)n1/N=C/c1cc(Br)c(O)c(Br)c1,12%,-2%,-6%,.,51,18*
SMILES,LmPK inh,TbPYK inhibitor,SARS PLP yeast,NS1 function inh,Shiga inhibitor,CHX counter
COc1ccc(/C=N/OCc2ccc(Br)cc2)c(OC)c1,2%,-1%,-4%,-1%,31*,30*
O=CN1CCN(C=O)C(O)C1O (centres undefined),.,-6%,.,.,.,.
Cc1nn(CC(=O)Nc2ccccc2F)c(=O)c2c(C)n(-c3ccc(Cl)cc3)nc12,.,3%,.,.,.,.
CC(Cc1ccccn1)NC(=O)CCc1nnc(C2CCCCC2)o1 (centres undefined),0%,2%,0%,-1%,15,11*
Cc1nc(C)c(-c2csc(Nc3ccc(F)cc3)n2)s1,-1%,-4%,-24%,.,64*,33*
O=C(c1ccc(Br)o1)N1CCc2ccccc21,14µM*,.,-3%,-5%,87*,44*
O=C(CC(Nc1cccc(Cl)c1Cl)C(=O)OCC(=O)c1cccs1)c1ccccc1 (centres undefined),-2%,3%,13%,-1%,12,9
Cn1cc(Br)c(C(=O)Nc2ncc(Br)s2)n1,-13%,-5%,1%,1%,41,36*
CCC(C)(C)NC(=O)C(c1ccncc1)N(C(=O)Cn1nnc2ccccc21)c1cc2c(cc1C(C)=O)OCO2 (centres undefined),1%,8%,1%,-1%,11,-1
COc1ccc(NC(=S)Nc2cc(C)cc(C)n2)cc1OC,0%,5%,14%,6%,25,21*
O=C(Nc1ccc2c(c1)OCO2)N1CCN(c2ccccc2Cl)CC1,8%,-8%,-13%,-6%,85*,52*
COc1ccc2nc(NC(=O)c3cc(S(=O)(=O)N4CCOCC4)ccc3C)sc2c1,-1%,-8%,-7%,2%,-6,1
COc1cc(C(=O)NCCc2ccc(S(N)(=O)=O)cc2)ccc1OCc1c(C)noc1C,.,0%,-1%,.,.,.
Cc1nc2ccccn2c1C(=O)N/N=C/c1cc(C)n(-c2ccc(Br)cc2)c1C,-1%,2%,1%,18%,29,16*
CCCc1c(-c2ccc(F)cc2F)ncn1Cc1ccccc1OC,.,2%,.,.,.,.
O=C(CCCOc1ccc(Cl)cc1Cl)NCCc1nnc2ccccn12,5%,-1%,2%,0%,19*,15
Cc1ccc(C(=O)OCc2nnc(-c3ccccc3)o2)o1,-4%,1%,-16%,-77%,34,25*
COc1cccc(/C=N/Nc2ncccc2[N+](=O)[O-])c1OC,14µM*,?,-2%,0%,-15,-4
O=C(COC(=O)/C=C/c1ccccc1[N+](=O)[O-])NC1CC1,6%,-21%,2%,.,-7,10
CCc1ccc(C(=O)Cn2ncc(Cl)c(Cl)c2=O)cc1,2%,-6%,1%,3%,24,17*
COc1ccc(OC)c(CNC(=O)Cc2ccc(NC(=O)N3CCSc4ncccc43)cc2)c1,.,-2%[15.4 µM],.,.,.,.
O=C(NCCC(=O)N1CCN(Cc2c(F)cccc2Cl)CC1)c1ccc(Cl)cc1,.,2%,-3%,.,.,.
CC(OC(=O)/C(C#N)=C/c1ccc(N(C)C)cc1)C(=O)NCc1ccco1 (centres undefined),.,.,-5%,.,.,.
COc1ccccc1/C=C/C=N/n1c(-c2ccccn2)n[nH]c1=S,7%,?,2%,15%,64*,34*
c1cnc2c(c1)ccc1cccnc12,-8%,-5%,3%,-44%,29,+!

# Assay outcomes deposited in PubChem BioAssay by National Center for Advancing Translational Sciences (NCATS).
